PubChem BioAssay (EPA / NIEHS)
Results filed as inconclusive are left out. The source made the active and inactive calls. The calls were made as follows: active = hit-call score of the fitted dose curve at least 0.9, where 1 is the maximum; inconclusive = response in the unintended direction; inactive = score below 0.9.

Legend:
[1] = molecular target: human Protein Tyrosine Phosphatase Non-receptor Type 6 (PTPN6), PTPN6 (gene 5777) (UniProt P29350); experiment: NVS_ENZ_hPTPN6: NovaScreen (NVS) Enzymatic Assay for human Protein Tyrosine Phosphatase Non-receptor Type 6 (PTPN6) (AID 2283210)
In short: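 Recombinant human PTPN6 from SF9 cells, enzyme activity followed by fluorescence after mobility-shift separation of substrate and product at 1.33 h. Chemicals first tested at a single 25 uM in duplicate, then confirmed across concentration series; loss of signal relative to DMSO.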

[2] = molecular target: human Protein Tyrosine Phosphatase Receptor Type C (PTPRC), PTPRC (gene 5788) (UniProt P08575); experiment: NVS_ENZ_hPTPRC: NovaScreen (NVS) Enzymatic Assay for human Protein Tyrosine Phosphatase Receptor Type C (PTPRC) (AID 2283212)
In short: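 Absorbance-based phosphatase activity of human PTPRC protein extracted from yeast was measured 1 h post-dosing. Compounds first tested at 25 uM in duplicate, then those passing threshold in singleton concentration series to 50 uM.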

[3] = molecular target: sheep Cyclooxygenase-2 (Cox2), PTGS2 (gene 443460) (UniProt P79208); experiment: NVS_ENZ_oCOX2: NovaScreen (NVS) Enzymatic Assay for sheep Cyclooxygenase-2 (Cox2) (AID 2283231)
In short: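 Colorimetric absorbance read-out of COX activity, taken 0.66 hour post-dosing, using native protein from sheep placenta. Single-concentration duplicate screen (25 uM), then singleton concentration-response up to 50 uM for actives.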

[4] = molecular target: human Protein Tyrosine Phosphatase Non-receptor Type 9 (PTPN9), PTPN9 (gene 5780) (UniProt P43378); experiment: NVS_ENZ_hPTPN9: NovaScreen (NVS) Enzymatic Assay for human Protein Tyrosine Phosphatase Non-receptor Type 9 (PTPN9) (AID 2283209)
In short: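 Sf9-expressed enzyme in a cell-free assay, fluorescence read 1.33 h after dosing with mobility-shift separation of substrate and product. Tested at 25 uM in duplicate, then up to 50 uM; signal loss versus DMSO.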

[5] = molecular target: human Protein Tyrosine Phosphatase Receptor Type F (PTPRF), PTPRF (gene 5792) (UniProt P10586); experiment: NVS_ENZ_hPTPRF: NovaScreen (NVS) Enzymatic Assay for human Protein Tyrosine Phosphatase Receptor Type F (PTPRF) (AID 2283213)
In short: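 Cell-free fluorescence enzyme assay with recombinant protein and substrate; product separated by electrophoretic mobility shift. Read 1 h after dosing, single 25 uM duplicate screen, then concentration-response up to 50 uM; loss of signal vs DMSO.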

[6] = molecular target: human Tyrosine Protein Kinase Receptor Tie-2 (Tie2), TEK (gene 7010) (UniProt Q02763); experiment: NVS_ENZ_hTie2: NovaScreen (NVS) Enzymatic Assay for human Tyrosine Protein Kinase Receptor Tie-2 (Tie2) (AID 2283225)
In short: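 Substrate and product were separated by mobility shift and detected by fluorescence after a 1-hour reaction with recombinant Tie2. Chemicals passing a 25 uM single-point screen were titrated to a maximum of 50 uM. Results were normalized to DMSO baseline.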

[7] = molecular target: human Protein Tyrosine Phosphatase Non-receptor Type 2 (PTPN2), PTPN2 (gene 5771) (UniProt P17706); experiment: NVS_ENZ_hPTPN2: NovaScreen (NVS) Enzymatic Assay for human Protein Tyrosine Phosphatase Non-receptor Type 2 (PTPN2) (AID 2283207)
In short: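 Activity measured as fluorescence after mobility-shift separation of substrate and product, 1 h after compound. Duplicate single-point 25 uM primary testing, concentration series for actives; inhibition scored as signal loss relative to DMSO baseline.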

[8] = molecular target: human Sirtuin 1 (SIRT1), SIRT1 (gene 23411) (UniProt Q96EB6); experiment: NVS_ENZ_hSIRT1: NovaScreen (NVS) Enzymatic Assay for human Sirtuin 1 (SIRT1) (AID 2283219)
In short: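 Cell-free recombinant SIRT1 with a fluorescent substrate; substrate and product separated by electrophoretic mobility shift and read by fluorescence intensity, 1 h after dosing. Primary screen at 25 uM in duplicate; hits re-run in concentration-response up to 50 uM, relative to DMSO.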

[9] = molecular target: human Vascular Endothelial Growth Factor Receptor 2 (VEGFR2), KDR (gene 3791) (UniProt P35968); experiment: NVS_ENZ_hVEGFR2: NovaScreen (NVS) Enzymatic Assay for human Vascular Endothelial Growth Factor Receptor 2 (VEGFR2) (AID 2283230)
In short: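 Cell-free recombinant VEGFR2 kinase, fluorescent substrate with electrophoretic mobility-shift separation; read 1 h after dosing. Screened at 25 uM in duplicate, hits to concentration-response up to 50 uM; loss-of-signal versus DMSO.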

[10] = molecular target: human Raf-1 Proto-Oncogene, serine/threonine Kinase (RAF1), RAF1 (gene 5894) (UniProt P04049); experiment: NVS_ENZ_hRAF1: NovaScreen (NVS) Enzymatic Assay for human Raf-1 Proto-Oncogene, serine/threonine Kinase (RAF1) (AID 2283216)
In short: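 Single-point screening at 25 uM (duplicate), followed by singleton concentration-response to 50 uM maximum for chemicals exceeding threshold. Enzyme activity from fluorescent substrate-product mobility-shift separation after 1 h, relative to DMSO.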

[11] = molecular target: human Protein Tyrosine Phosphatase Receptor Type M (PTPRM), PTPRM (gene 5797) (UniProt P28827); experiment: NVS_ENZ_hPTPRM: NovaScreen (NVS) Enzymatic Assay for human Protein Tyrosine Phosphatase Receptor Type M (PTPRM) (AID 2283215)
In short: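 Read-out is fluorescence after electrophoretic separation of substrate and product, taken 1.33 h post-dosing with recombinant enzyme. Compounds screened at 25 uM in duplicate, then concentration series for actives; activity as signal loss relative to DMSO.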

[12] = molecular target: human Sirtuin 2 (SIRT2), SIRT2 (gene 22933) (UniProt Q8IXJ6); experiment: NVS_ENZ_hSIRT2: NovaScreen (NVS) Enzymatic Assay for human Sirtuin 2 (SIRT2) (AID 2283217)
In short: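 Single-point duplicate screen at 25 uM, then concentration-response (max 50 uM) for chemicals passing threshold. Enzyme activity of recombinant human SIRT2 measured after 1 hr by fluorescence with mobility-shift separation of product; DMSO baseline.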

[13] = molecular target: human Vascular Endothelial Growth Factor Receptor 1 (VEGFR1), FLT1 (gene 2321) (UniProt P17948); experiment: NVS_ENZ_hVEGFR1: NovaScreen (NVS) Enzymatic Assay for human Vascular Endothelial Growth Factor Receptor 1 (VEGFR1) (AID 2283226)
In short: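 Kinase activity of recombinant human VEGFR1 was read by fluorescence after electrophoretic separation of product from substrate, 1 h post-dosing; initial duplicate single-point testing at 25 uM, followed by concentration-series follow-up, with DMSO as baseline.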

[14] = molecular target: human Protein Tyrosine Phosphatase Non-receptor Type 4 (PTPN4), PTPN4 (gene 5775) (UniProt P29074); experiment: NVS_ENZ_hPTPN4: NovaScreen (NVS) Enzymatic Assay for human Protein Tyrosine Phosphatase Non-receptor Type 4 (PTPN4) (AID 2283208)
In short: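 Screened in duplicate at 25 uM, with hits then titrated to a top concentration of 50 uM. Recombinant Sf9-derived PTPN4 turnover was read by fluorescence with electrophoretic separation, 1.33 h after compound addition. DMSO served as baseline.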

[15] = molecular target: human SRC Proto-Oncogene, Non-receptor Tyrosine Kinase (SRC), SRC (gene 6714) (UniProt P12931); experiment: NVS_ENZ_hSRC: NovaScreen (NVS) Enzymatic Assay for human SRC Proto-Oncogene, Non-receptor Tyrosine Kinase (SRC) (AID 2283223)
In short: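 Compounds passing 30% inhibition at 25 uM (duplicate) were titrated to a top concentration of 50 uM. Enzyme activity read by fluorescence with mobility-shift substrate/product separation after 1 h; DMSO baseline.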

[16] = molecular target: human Tropomyosin Receptor Kinase A (TRKA), NTRK1 (gene 4914) (UniProt P04629); experiment: NVS_ENZ_hTrkA: NovaScreen (NVS) Enzymatic Assay for human Tropomyosin Receptor Kinase A (TRKA) (AID 2283224)
In short: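 Compounds were screened at 25 uM in duplicate, then concentration series to a 50 uM top for those meeting threshold (e.g. 30% inhibition). Enzyme was recombinant human TrkA, incubated 1 h. Product formation was quantified by fluorescence after mobility-shift separation.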

[17] = molecular target: human Vascular Endothelial Growth Factor Receptor 3 (VEGFR3), FLT4 (gene 2324) (UniProt P35916); experiment: NVS_ENZ_hVEGFR3: NovaScreen (NVS) Enzymatic Assay for human Vascular Endothelial Growth Factor Receptor 3 (VEGFR3) (AID 2283229)
In short: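 Chemicals first run in duplicate at 25 uM, with actives re-tested in concentration series to a top of 50 uM. Recombinant VEGFR3 activity measured after 1 h via fluorescence with mobility-shift product separation; inhibition fitted relative to DMSO.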

[18] = molecular target: rabbit Imidazoline 2 Central (I2C), CKB (gene 100009085) (UniProt P00567); experiment: NVS_ENZ_rabI2C: NovaScreen (NVS) Enzymatic Assay for rabbit Imidazoline 2 Central (I2C) (AID 2283228)
In short: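 Rabbit brain membranes, cell-free; readout by filter-based scintillation counting 1.5 hours after dosing, loss of signal vs DMSO. Initial duplicate test at 25 uM, then concentration-response with 50 uM top concentration.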

Sequence of human Raf-1 Proto-Oncogene, serine/threonine Kinase (RAF1), RAF1 (gene 5894) (P04049 whole entry, looked up): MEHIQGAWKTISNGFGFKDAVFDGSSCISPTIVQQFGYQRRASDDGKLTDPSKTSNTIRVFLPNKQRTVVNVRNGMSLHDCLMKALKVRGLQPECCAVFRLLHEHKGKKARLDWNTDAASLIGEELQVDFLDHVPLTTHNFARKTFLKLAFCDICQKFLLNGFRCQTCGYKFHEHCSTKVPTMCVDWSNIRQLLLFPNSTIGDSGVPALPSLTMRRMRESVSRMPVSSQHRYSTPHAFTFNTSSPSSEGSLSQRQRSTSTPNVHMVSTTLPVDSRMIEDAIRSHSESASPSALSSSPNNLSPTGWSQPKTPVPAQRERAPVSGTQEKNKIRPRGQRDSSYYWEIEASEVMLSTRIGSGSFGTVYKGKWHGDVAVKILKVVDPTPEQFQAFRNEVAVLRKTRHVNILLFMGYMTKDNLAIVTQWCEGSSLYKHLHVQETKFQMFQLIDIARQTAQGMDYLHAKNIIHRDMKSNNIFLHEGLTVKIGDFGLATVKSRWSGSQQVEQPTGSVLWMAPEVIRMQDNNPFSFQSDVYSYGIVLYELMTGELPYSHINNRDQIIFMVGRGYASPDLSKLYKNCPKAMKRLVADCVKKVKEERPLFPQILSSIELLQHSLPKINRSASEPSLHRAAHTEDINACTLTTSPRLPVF
Sequence of human Protein Tyrosine Phosphatase Receptor Type M (PTPRM), PTPRM (gene 5797) (P28827 whole entry, looked up): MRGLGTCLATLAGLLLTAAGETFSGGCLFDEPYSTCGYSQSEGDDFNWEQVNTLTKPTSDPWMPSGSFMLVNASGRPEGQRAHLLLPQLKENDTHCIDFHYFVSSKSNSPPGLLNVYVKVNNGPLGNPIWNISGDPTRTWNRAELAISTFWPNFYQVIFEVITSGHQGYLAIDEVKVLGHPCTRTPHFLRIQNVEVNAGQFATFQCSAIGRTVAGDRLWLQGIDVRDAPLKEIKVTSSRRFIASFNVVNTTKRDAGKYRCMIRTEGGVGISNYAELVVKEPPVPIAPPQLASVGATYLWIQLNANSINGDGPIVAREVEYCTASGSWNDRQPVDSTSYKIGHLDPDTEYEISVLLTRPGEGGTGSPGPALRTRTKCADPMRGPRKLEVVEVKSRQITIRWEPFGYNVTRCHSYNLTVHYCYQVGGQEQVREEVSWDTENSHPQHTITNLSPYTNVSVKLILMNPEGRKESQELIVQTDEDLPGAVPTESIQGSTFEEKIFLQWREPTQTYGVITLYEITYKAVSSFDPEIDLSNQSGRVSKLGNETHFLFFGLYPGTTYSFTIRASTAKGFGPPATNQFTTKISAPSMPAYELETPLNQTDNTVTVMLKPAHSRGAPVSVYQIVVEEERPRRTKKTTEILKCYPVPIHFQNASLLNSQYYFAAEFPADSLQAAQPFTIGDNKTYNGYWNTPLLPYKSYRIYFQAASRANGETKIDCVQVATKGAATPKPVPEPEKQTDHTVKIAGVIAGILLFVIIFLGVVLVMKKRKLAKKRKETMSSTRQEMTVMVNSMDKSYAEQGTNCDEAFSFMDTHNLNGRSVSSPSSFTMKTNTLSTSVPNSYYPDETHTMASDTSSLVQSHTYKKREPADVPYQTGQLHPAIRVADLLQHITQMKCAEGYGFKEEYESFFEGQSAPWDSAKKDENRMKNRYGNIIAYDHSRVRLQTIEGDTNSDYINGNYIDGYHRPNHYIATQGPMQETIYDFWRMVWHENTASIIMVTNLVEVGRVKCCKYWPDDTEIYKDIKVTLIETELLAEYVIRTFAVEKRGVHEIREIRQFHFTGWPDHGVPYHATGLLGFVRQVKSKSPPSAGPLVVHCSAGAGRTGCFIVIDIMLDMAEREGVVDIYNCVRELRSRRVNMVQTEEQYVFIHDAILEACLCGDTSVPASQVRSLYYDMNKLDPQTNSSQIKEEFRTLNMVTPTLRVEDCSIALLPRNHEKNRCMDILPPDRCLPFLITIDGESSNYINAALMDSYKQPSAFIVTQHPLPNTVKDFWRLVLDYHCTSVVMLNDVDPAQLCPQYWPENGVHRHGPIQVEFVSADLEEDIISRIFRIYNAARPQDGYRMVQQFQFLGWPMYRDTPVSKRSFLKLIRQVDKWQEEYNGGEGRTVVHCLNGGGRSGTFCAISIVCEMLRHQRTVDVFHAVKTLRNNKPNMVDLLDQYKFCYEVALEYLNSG
Sequence of human Protein Tyrosine Phosphatase Non-receptor Type 9 (PTPN9), PTPN9 (gene 5780) (P43378 whole entry, looked up): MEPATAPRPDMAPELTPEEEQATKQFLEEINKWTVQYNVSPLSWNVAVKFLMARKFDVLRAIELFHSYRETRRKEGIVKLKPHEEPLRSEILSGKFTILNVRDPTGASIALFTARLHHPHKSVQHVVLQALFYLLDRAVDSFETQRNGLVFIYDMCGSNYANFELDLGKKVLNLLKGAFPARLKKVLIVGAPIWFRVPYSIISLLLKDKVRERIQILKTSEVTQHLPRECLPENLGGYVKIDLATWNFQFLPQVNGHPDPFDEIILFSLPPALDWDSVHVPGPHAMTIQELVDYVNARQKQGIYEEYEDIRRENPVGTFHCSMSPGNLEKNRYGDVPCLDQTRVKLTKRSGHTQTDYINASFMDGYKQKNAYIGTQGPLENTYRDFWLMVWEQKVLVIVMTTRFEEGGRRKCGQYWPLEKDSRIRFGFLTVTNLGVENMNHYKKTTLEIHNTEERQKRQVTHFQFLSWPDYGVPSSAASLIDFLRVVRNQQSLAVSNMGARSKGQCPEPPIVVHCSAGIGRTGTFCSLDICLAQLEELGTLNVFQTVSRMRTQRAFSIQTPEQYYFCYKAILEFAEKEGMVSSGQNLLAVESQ
Sequence of sheep Cyclooxygenase-2 (Cox2), PTGS2 (gene 443460) (P79208 whole entry, looked up): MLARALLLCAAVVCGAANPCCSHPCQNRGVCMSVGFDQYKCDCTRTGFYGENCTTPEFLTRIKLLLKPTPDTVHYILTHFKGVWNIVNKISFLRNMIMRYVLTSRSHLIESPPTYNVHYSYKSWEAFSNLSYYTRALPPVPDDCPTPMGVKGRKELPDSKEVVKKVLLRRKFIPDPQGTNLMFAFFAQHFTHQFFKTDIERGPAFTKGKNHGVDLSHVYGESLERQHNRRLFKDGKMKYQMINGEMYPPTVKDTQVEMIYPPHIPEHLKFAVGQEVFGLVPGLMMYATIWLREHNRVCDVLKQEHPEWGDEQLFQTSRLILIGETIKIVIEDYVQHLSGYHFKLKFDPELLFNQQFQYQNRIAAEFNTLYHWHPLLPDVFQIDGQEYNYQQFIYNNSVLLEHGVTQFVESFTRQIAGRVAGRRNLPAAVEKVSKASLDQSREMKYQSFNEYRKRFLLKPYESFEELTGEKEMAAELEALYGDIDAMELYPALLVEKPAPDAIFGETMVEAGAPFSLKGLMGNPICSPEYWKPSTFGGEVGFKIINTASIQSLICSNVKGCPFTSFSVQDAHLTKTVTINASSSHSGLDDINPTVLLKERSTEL
Sequence of human Protein Tyrosine Phosphatase Non-receptor Type 6 (PTPN6), PTPN6 (gene 5777) (P29350 whole entry, looked up): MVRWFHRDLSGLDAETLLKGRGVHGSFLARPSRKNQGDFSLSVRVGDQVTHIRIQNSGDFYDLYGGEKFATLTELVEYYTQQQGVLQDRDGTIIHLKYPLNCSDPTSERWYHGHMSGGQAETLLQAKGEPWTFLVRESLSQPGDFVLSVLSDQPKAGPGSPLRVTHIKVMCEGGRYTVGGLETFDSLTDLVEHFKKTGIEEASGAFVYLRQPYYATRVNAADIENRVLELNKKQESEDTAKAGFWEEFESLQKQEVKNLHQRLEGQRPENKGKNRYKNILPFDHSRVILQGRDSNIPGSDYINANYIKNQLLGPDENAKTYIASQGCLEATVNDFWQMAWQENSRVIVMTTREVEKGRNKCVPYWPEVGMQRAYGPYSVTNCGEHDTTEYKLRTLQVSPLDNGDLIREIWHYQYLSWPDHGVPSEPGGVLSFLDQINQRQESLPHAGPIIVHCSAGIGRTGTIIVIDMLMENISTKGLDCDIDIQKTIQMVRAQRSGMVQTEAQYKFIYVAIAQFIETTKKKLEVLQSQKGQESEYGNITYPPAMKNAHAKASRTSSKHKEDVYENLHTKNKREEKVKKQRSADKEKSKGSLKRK
Sequence of human Protein Tyrosine Phosphatase Non-receptor Type 2 (PTPN2), PTPN2 (gene 5771) (P17706 whole entry, looked up): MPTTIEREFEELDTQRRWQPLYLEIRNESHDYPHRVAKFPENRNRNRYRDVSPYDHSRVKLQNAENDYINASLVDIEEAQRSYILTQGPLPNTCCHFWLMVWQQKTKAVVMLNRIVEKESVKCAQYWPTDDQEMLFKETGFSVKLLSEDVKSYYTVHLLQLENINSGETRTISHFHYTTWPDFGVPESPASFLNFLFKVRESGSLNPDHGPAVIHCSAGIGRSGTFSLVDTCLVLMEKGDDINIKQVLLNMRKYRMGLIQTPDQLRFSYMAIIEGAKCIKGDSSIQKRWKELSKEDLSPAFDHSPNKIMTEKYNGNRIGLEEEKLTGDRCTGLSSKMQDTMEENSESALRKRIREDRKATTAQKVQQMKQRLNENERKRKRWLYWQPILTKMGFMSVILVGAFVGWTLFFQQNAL
Sequence of human Sirtuin 2 (SIRT2), SIRT2 (gene 22933) (Q8IXJ6 whole entry, looked up): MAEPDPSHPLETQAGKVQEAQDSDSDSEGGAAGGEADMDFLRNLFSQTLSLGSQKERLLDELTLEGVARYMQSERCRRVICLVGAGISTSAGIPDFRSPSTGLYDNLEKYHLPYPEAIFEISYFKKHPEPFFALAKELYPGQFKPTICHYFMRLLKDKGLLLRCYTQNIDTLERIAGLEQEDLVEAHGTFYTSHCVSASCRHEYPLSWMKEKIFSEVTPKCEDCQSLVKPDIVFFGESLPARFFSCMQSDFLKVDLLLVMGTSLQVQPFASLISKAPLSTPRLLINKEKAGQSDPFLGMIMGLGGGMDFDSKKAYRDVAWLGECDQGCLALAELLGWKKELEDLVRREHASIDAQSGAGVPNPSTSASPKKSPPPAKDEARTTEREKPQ

## CN(C)[C@@H]1C(=O)C(C(N)=O)=C(O)[C@@]2(O)C(=O)C3=C(O)c4c(O)cccc4[C@@](C)(O)[C@H]3C[C@@H]12
[1]
  AC50: 25 µM (active)
[2]
  AC50: 15.6 µM (active)
[3]
  AC50: 11.4 µM (active)

## [O-][Cl+]O
[2]
  outcome: inactive

## O=P(OCCCl)(OCCCl)OCCCl
[1]
  outcome: inactive
[3]
  outcome: inactive

## Oc1ccc2ccc3cccc4ccc1c2c34
[4]
  AC50: 1.44 µM (active)
[5]
  AC50: 16.5 µM (active)
[6]
  AC50: 13.6 µM (active)

## CC(C)(C)OOC(C)(C)CCC(C)(C)OOC(C)(C)C
[1]
  AC50: 39 µM (active)

## Clc1ccc(C(c2ccc(Cl)cc2)C(Cl)(Cl)Cl)cc1
[7]
  outcome: inactive
[4]
  outcome: inactive
[1]
  outcome: inactive
[8]
  AC50: 25 µM (active)
[9]
  outcome: inactive

## O=C1CCCO1
[1]
  outcome: inactive

## CCC(C)c1ccc(O)cc1 (centres undefined)
[1]
  outcome: inactive

## C[C@]12C=CC3=C4CCC(=O)C=C4CC[C@H]3[C@@H]1CC[C@@H]2O
[2]
  AC50: 9.63 µM (active)
[10]
  outcome: inactive

## c1ccc(C2CO2)cc1 (centres undefined)
[1]
  outcome: inactive

## Nc1ccc(Cl)cc1N
[2]
  AC50: 16.2 µM (active)

## c1ccc2c(c1)oc1ccccc12
[7]
  outcome: inactive
[1]
  outcome: inactive
[11]
  outcome: inactive

## CCN(CC)CCO
[4]
  outcome: inactive

## Cc1cccc(N)c1N
[2]
  AC50: 15.8 µM (active)

## Cn1cc(-c2ccccc2)c(=O)c(-c2cccc(C(F)(F)F)c2)c1
[7]
  AC50: 0.115 µM (active)

## CCCCCOC(=O)c1ccccc1C(=O)OCCCCC
[4]
  outcome: inactive

## Nc1ccc(Oc2ccc(N)cc2)cc1
[4]
  outcome: inactive
[1]
  AC50: 17 µM (active)

## OCCCBr
[1]
  outcome: inactive
[11]
  AC50: 13 µM (active)

## O=[N+]([O-])c1ccc(Oc2ccc(Cl)cc2Cl)cc1
[1]
  outcome: inactive
[2]
  outcome: inactive

## CC(C)(C)OOC(=O)c1ccccc1
[1]
  outcome: inactive
[3]
  outcome: inactive

## ClC1=C(Cl)[C@]2(Cl)[C@H]3[C@H]([C@@H]4C=C[C@H]3C4)[C@@]1(Cl)C2(Cl)Cl
[4]
  outcome: inactive
[9]
  outcome: inactive

## CC(C)(OOC(C)(C)c1ccccc1)c1ccccc1
[1]
  outcome: inactive
[9]
  outcome: inactive

## CCN(CC)N=O
[4]
  outcome: inactive
[5]
  outcome: inactive
[11]
  outcome: inactive
[10]
  outcome: inactive
[12]
  outcome: inactive
[6]
  outcome: inactive
[13]
  outcome: inactive
[9]
  outcome: inactive

## CCNS(=O)(=O)C(F)(F)C(F)(F)C(F)(F)C(F)(F)C(F)(F)C(F)(F)C(F)(F)C(F)(F)F
[7]
  outcome: inactive
[14]
  outcome: inactive
[4]
  outcome: inactive
[11]
  outcome: inactive
[8]
  outcome: inactive
[15]
  outcome: inactive
[16]
  outcome: inactive
[6]
  outcome: inactive
[17]
  outcome: inactive
[9]
  outcome: inactive

## COC(=O)c1ccccc1N
[2]
  outcome: inactive

## CN(C)c1ccc(C(=O)c2ccc(N(C)C)cc2)cc1
[4]
  AC50: 41.7 µM (active)
[18]
  outcome: inactive
[3]
  AC50: 13 µM (active)

## Clc1ccc(C(c2ccc(Cl)cc2)C(Cl)Cl)cc1
[1]
  outcome: inactive
[9]
  outcome: inactive

## C[N+](C)(C)CC1CO1 (centres undefined)
[1]
  outcome: inactive

## N#CC(Br)Br
[10]
  outcome: inactive

## Cc1ccc(N=C=O)cc1N=C=O
[12]
  AC50: 25 µM (active)

## COc1cc(C=O)cc2c1[C@H](COC(N)=O)[C@]1(OC(C)=O)ON2C[C@H]2[C@@H]1N2C(C)=O
[17]
  outcome: inactive

## CCOC(=O)[C@]1(c2ccccc2)Oc2ccccc2[C@@H]1N
[17]
  outcome: inactive
